The values that follow come from PubChem BioAssay AID1851 (National Center for Advancing Translational Sciences (NCATS), 2009).

Values joined by “and” are separate entries in the source; they are usually repeats but may differ in a detail not shown here. Identical values can stand only once. Screen size: about 16,000 compounds; about 5,700 (36%) were called active. About 24% were inconclusive and are not listed. The call rests on the fitted dose curve; in most records, active means well fitted curve in the direction sought with a large enough effect; inconclusive means small, poorly fitted or top-dose-only effect, or effect the other way; inactive means no such curve, though single readings can be large or run the other way. Some of the results follow. More than one record can exist for a structure, and the calls need not agree.
On the % scale 0 is the no-effect control and ±100 the full control effect.

The test deals with Cytochrome P450 1A2 (Homo sapiens) (UniProt P05177). As to the kind of experiment: Cytochrome panel assay with activity outcomes. To be noted: recombinant CYP, pro-luciferin dealkylation, luminescence, p450-cyp1a2; series mostly up to 57.1 µM.
Cytochrome P450 1A2 (Homo sapiens), sequence (P05177 whole entry, looked up): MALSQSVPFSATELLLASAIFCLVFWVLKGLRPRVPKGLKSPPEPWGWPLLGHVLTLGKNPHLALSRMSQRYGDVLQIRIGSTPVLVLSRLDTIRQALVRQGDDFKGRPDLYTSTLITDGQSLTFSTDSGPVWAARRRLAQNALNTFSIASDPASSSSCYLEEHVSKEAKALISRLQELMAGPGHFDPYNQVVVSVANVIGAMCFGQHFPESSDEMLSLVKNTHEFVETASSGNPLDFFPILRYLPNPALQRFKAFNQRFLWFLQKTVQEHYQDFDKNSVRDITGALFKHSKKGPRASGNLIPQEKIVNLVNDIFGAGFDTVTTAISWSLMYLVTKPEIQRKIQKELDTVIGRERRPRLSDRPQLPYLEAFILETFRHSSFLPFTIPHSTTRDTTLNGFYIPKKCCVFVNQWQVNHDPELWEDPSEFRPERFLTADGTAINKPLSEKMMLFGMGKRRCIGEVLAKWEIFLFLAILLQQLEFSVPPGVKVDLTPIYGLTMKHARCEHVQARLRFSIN
For the molecule `Cn1c(=O)c2[nH]c(/N=N\N3CCN(CCO)CC3)nc2n(C)c1=O`, the activity, negative = inhibition is -14.7% [at 2.29 µM] (inactive).
One may read the AC50 as the concentration at which the activity in the assay is half-maximal. For the molecule `CNc1ncnc2ccc(-c3cccc(NS(C)(=O)=O)c3)cc12`, the AC50 is 316 nM (active).
Consider `c1ccc(CNc2nc(-c3ccc4c(c3)OCO4)nc3ccccc23)cc1`, for which the AC50 is 501 nM (active).
As for `COC(=O)[C@@]1(Cc2ccccc2)[C@H]2c3cc(C(=O)N4CCCC4)n(Cc4ccc(OC)c(OC)c4)c3C[C@H]2CN1C(=O)c1ccccc1`, the AC50 entry was “inactive”.
On the same count and under the same terms, the value for `COCCN=C1Sc2nc3c(C)cccc3cc2CN1Cc1ccco1` was 631 nM (active); that for `CN(C)CCCNC(=O)c1cc2c3ccccc3n(C)c2s1` was 14100 nM (active).
`O=C1[C@H]2[C@H]3[C@H](O)[C@H](O)C/C(=N/OC[C@@H](O)COCc4ccco4)[C@H]3CC[C@@H]2C(=O)N1C[C@@H]1CCCO1`: the activity, negative = inhibition was -17.3% [at 11.4 µM] (inactive).
For the molecule `O=C(N/N=C/c1ccc(Cl)cc1Cl)Nc1ccccc1`, the AC50 is 1000 nM (active).
Consider `CCN(CC)c1ccc(/C=C/c2nc3ccccc3s2)cc1`, for which the AC50 was 2510 nM (active).
Take `Cc1ccccc1-c1cncnc1NCc1cccs1`: the AC50 is 3160 nM (active).
Turning to `C=N[C@H](C(=O)N[C@@H]1C(=O)N2[C@@H]1SC(C)(C)[C@@H]2C(=O)O)c1ccccc1`, the activity, negative = inhibition was -11.1% [at 25.6 µM] (inactive).
As for `c1ccc(CNc2nc(-c3ccoc3)nc3ccccc23)cc1`, the half-maximal activity concentration (AC50) was 631 nM (active).
Take `COc1ccc2c(Cl)c(C(=O)NCCCn3ccnc3)sc2c1Cl`: the AC50 was 631 nM (active).
With `CCC(=S)/C=C1\Sc2ccccc2N1CCCS(=O)(=O)O`, the AC50 result is “inactive”.
Take `CN(Cc1ccco1)c1cc(-c2cccnc2)ncn1`: the AC50 was 316 nM (active).
For `Cc1ccc(O)c(C(=O)c2cc(C#N)c(=O)n(-c3c(C)n(C)n(-c4ccccc4)c3=O)c2)c1`, the AC50 result was “inactive”.
For the molecule `Nc1ccn([C@H]2O[C@@H](COP(=O)(O)O)[C@@H](O)[C@H]2O)c(=O)n1`, the activity, negative = inhibition was -23.3% [at 11.4 µM] (inactive).
Take `Cc1ccc(CCN2CC(C(=O)NCCN3CCCCCC3)CC2=O)cc1` (stereo not given): the AC50 entry was “inactive”.
Take `CCN1C(=O)[C@H]2[C@H]3[C@H](O)[C@H](O)C/C(=N/O[C@@H](C)c4cn([C@H](CO)Cc5ccccc5)nn4)[C@@H]3CC[C@@H]2C1=O`: the activity, negative = inhibition was -6.67% [at 11.4 µM] (inactive) and -6.23% [at 11.4 µM] (inactive).
Regarding `CCn1cc(C(=O)O)c(=O)c2cc(F)c(N3CCN[C@@H](C)C3)c(F)c21`, the AC50 result was “inactive”.
Turning to `Cc1noc(NS(=O)(=O)c2ccc(NC(=O)c3ccc(Br)o3)cc2)c1C`, the AC50 result was “inactive”.
In the case of `COc1cc(O)oc1C=Nc1ccc(Cl)cc1`, the AC50 was 2240 nM (active).
Same read-out and setting: the value for `Cc1cc(S(=O)(=O)NCCN(C)C)c(C)s1` was “inactive”.
With `C=C1CC[C@H](O)C/C1=C/C=C1\CCC[C@]2(C)[C@H]1CC[C@H]2[C@@H](C)/C=C\[C@@H](C)C(C)C`, the activity, negative = inhibition was 0.111% [at 25.6 µM] (inactive).
For the molecule `C[C@H](N=C(NC#N)Nc1ccncc1)C(C)(C)C`, the AC50 entry was “inactive and 15.8 µM (active)”.
Consider `Cc1nc2cccc([N+](=O)[O-])c2n1CCCN(C)C`, for which the activity, negative = inhibition was -16.9% [at 11.4 µM] (inactive).
With `COCCNc1ncnc2ccc(-c3ccccc3OC)cc12`, the AC50 is 2000 nM (active).
In the case of `COc1ccc(NC(=O)N2CCCC2C(=O)Nc2ccccc2)cc1` (stereo not given), the AC50 entry was “inactive”.
Consider `CSc1nc(N)nc(SCC(=O)Nc2ccc(Cl)cc2)c1C#N`, for which the AC50 was 891 nM (active).
Consider `COC(=O)c1ccccc1NC(=O)c1ccc(Cn2cc(Cl)cn2)o1`, for which the AC50 is 1580 nM (active).
The same measure, in the same setting: the same measure for `O=C(O)c1ccc2c(c1)C(=O)N(C(Cc1ccc(O)cc1)C(=O)O)C2=O` (stereo not given): “inactive”.
As to `CC(C)COCC1CC2(CC(C)(c3csc(N)n3)OC2=O)C(=O)O1` (stereo not given), the AC50 entry was “inactive”.
Regarding `NS(=O)(=O)c1ccc(N=C2C(=O)Nc3ccccc32)cc1`, the activity, negative = inhibition was -12.7% [at 2.29 µM] (inactive).
For `COC(=O)[C@@H]1CC[C@H](C)[C@@H](c2ccc(C)cc2)N1C(=O)c1ccc(/C=N\O[C@@H](C)CN2CCCc3nc(C)c(C)cc32)cc1`, the activity, negative = inhibition was -8.09% [at 11.4 µM] (inactive).
As to `CC(=O)OC[C@@H]1O[C@H](C/C=N\O[C@@H](C)c2cn([C@H]3COC[C@H]3O)nn2)C=C[C@@H]1OC(C)=O`, the activity, negative = inhibition was -4.99% [at 11.4 µM] (inactive).
As to `C[C@@](N)(Cc1ccc(O)c(O)c1)C(=O)O`, the AC50 entry is “inactive”.
`Cc1cccn2c(/C=N/OCc3ccc(F)cc3)c(-c3ccc(Cl)cc3)nc12`: the AC50 was 2000 nM (active).
For `O=C(NC1CCCC1)c1cnn2c(C(F)(F)F)cc(-c3ccco3)nc12`, the concentration at half-maximal activity (AC50) is 2240 nM (active).
With `O=C(ON=C1CCN(S(=O)(=O)c2ccccc2)CC1)c1ccccc1`, the AC50 entry was “inactive”.
Regarding `CS(=O)(=O)Nc1cccc(-c2nc(N3CCOCC3)c3ccccc3n2)c1`, the AC50 is 5010 nM (active).
With `CCNc1ncc2nc(CCc3ccccc3)c(=O)n(-c3ccccc3)c2n1`, the AC50 was 1260 nM (active).
On to `CN(C)c1ccc(-c2cncnc2NCCN2CCOCC2)cc1`, for which the AC50 was 15800 nM (active).
Take `Cc1c2c(nc3c(C(=O)NC4CCCC4)cnn13)CCCC2`: the AC50 is 2820 nM (active).
Consider `O=C(NCCCN1CCCC1=O)c1ccc(CNS(=O)(=O)c2ccc(F)cc2)cc1`, for which the AC50 entry is “inactive”.
As for `Cc1cccc(C)c1NC(=O)[C@H](C)N`, the activity, negative = inhibition was -13.8% [at 25.6 µM] (inactive).
On to `NC(N)=NNC(=O)C(=O)O`, for which the activity, negative = inhibition is -1.69% [at 11.4 µM] (inactive).
Regarding `COc1cccc(C(=O)N(C)c2nnc(-c3ccncc3)s2)c1`, the AC50 was 12600 nM (active).
On the same count and under the same terms, the value for `COCCCNC(=O)C1CC(=O)N(Cc2ccc(OC)cc2)C1` (stereo not given) was “inactive”.
Consider `NC(=O)c1ccc[n+](CC(=O)OCCC23CC4CC(CC(C4)C2)C3)c1`, for which the AC50 result was “inactive”.
In the case of `Cc1ccc(NC(=O)CCc2c(C)nc3ncnn3c2C)nc1`, the AC50 entry is “inactive”.
Take `Cc1nnc(SCC2=C(C(=O)O)N3C(=O)[C@@H](NC(=O)Cn4cnnn4)[C@@H]3SC2)s1`: the AC50 result was “inactive”.
The same measure, in the same setting: the value for `C(=C1/CCCC2=C1Nc1ncnn1C2c1ccccc1)/c1ccccc1` (stereo not given) was 10000 nM (active).
Regarding `Cc1c(/N=C/c2ccco2)n(Cc2ccccc2)c2ccccc12`, the AC50 was 1120 nM (active).
With `CN(C)CCCN1c2ccccc2Sc2ccc3ccccc3c21`, the activity, negative = inhibition was -2.18% [at 2.29 µM] (inactive).
Regarding `Cc1ccc(-n2c(C)nc3c(cnn3-c3ccc(F)cc3)c2=O)cc1C`, the AC50 was 2510 nM (active).
As to `CCOC(=O)c1sc(=S)n(-c2cccc(C(F)(F)F)c2)c1SC`, the AC50 was 562 nM (active).
In the case of `O=C(C[C@@H](c1ccccc1)N1CCCCC1)c1ccccc1`, the AC50 was 1260 nM (active).
On to `Clc1ccc(Cl)c(Nc2ccnc(SCc3ccccc3)n2)c1`, for which the AC50 was 501 nM (active).
For `Cc1ccc(CNC(=O)Cc2csc(Nc3nc(=S)[nH]c4ccccc34)n2)cc1`, the AC50 is 3160 nM (active).
Still for that read-out and setting: the value for `NCCCCCC(=O)O` was “inactive”.
As for `CCOC(=O)c1[nH]c(COC(=O)CCOc2ccccc2OC)c(C(=O)OCC)c1C`, the AC50 was 8910 nM (active).
As to `COc1ccc(NC(=O)N2CCCC3(CCN(C(=O)c4ccco4)CC3)C2)cc1`, the AC50 entry is “inactive”.
The same measure, in the same setting: the same measure for `CCCN(CCC)CCNC(=O)C1CCCN(S(=O)(=O)c2ccc3c(c2)oc(=O)n3C)C1` (stereo not given): “inactive”; for `COc1ccc(/C=C(/NC(C)=O)C(=O)O)cc1`: “inactive”.
With `CN(C)C(=O)c1ccc(-c2ccc3ncnc(Nc4ccc(F)cc4)c3c2)cc1`, the AC50 was 20000 nM (active).
For the molecule `CO[C@H]1COC(=O)[C@@H](C)COC(=O)[C@@H](Cc2ccccc2)NC(=O)C/C=C\[C@H]1C`, the activity, negative = inhibition is 4.52% [at 11.4 µM] (inactive).
With `Cc1c2cccc(Sc3ccccc3)c2c2c3c(cccc13)[S+](c1ccccc1)C2` (stereo not given), the activity, negative = inhibition is -17.3% [at 2.29 µM] (inactive).
Same read-out and setting: the value for `CO/N=C\[C@@H](NS(=O)(=O)c1ccc(C)cc1)[C@H](C)/C=C\CC(=O)OC` was -9.25% [at 11.4 µM] (inactive).
On to `O=C(O)/C=C\C(=O)Nc1ccccn1`, for which the activity, negative = inhibition is -5.8% [at 11.4 µM] (inactive).
Take `Cc1ccc(NC(=O)CC2CS(=O)(=O)CC2CC(=O)Nc2ccc(C)c(C)c2)cc1C` (stereo not given): the AC50 result was “inactive”.
For `O=C(Oc1ccccc1)N1CCC2(CC1)CN(c1ccncc1)C2`, the AC50 entry was “inactive”.
For the molecule `CN(C)c1ccc(-c2nc(N3CCNCC3)c3ccccc3n2)cc1`, the AC50 is 10000 nM (active).
As for `CCCCCSc1nncc(=O)[nH]1`, the AC50 entry is “inactive”.
Same read-out and setting: the same measure for `CN(C)CCCn1c2c3ccccc3ccc2c2oc(=O)c3ccccc3c21`: 316 nM (active).
Same read-out and setting: the value for `COc1ccc(NC(=O)N2CCCC3(CCN(C(=O)c4csnn4)CC3)C2)cc1` was “inactive”; that for `c1ccc2c(Nc3ccncc3)nc(-c3ccoc3)nc2c1` was 158 nM (active); that for `CCOC(=O)C1=C(O)C(=O)N(Cc2ccccc2)C1` was 1000 nM (active).
As to `COc1ccc(CN(CCN(C)C)c2ccccn2)cc1`, the AC50 result was “inactive”.
The same measure, in the same setting: the value for `COC(=O)c1ccc(Oc2coc3cc(OCc4cnn(-c5ccccc5)c4)ccc3c2=O)cc1` was “inactive”; that for `Cc1cccc(C)c1NC(=O)CSc1nc(C)c(CC(=O)c2ccc(Br)cc2)c(C)c1C#N` was “inactive”; that for `CNc1oc(-c2ccc(Cl)cc2)nc1C#N` was 1780 nM (active).
On to `O=C(/C=C\c1ccc2c(c1)OCO2)c1ccc(F)cc1`, for which the activity, negative = inhibition is -4.56% [at 11.4 µM] (inactive).
Turning to `COc1ccc2c(c1)C(=NN)c1cc(OC)ccc1-2`, the AC50 is 112 nM (active).
On the same count and under the same terms, the value for `CN(C)c1ccc(-c2nc3n(n2)C(c2cccnc2)C2=C(CC(C)(C)CC2=O)N3)cc1` (stereo not given) was 3160 nM (active).
For the molecule `COCCNc1nc(-c2ccc(C(=O)N(C)C)cc2)nc2ccccc12`, the AC50 is 20000 nM (active).
Consider `CCc1ccc(C(CC(=O)c2ccc(Cl)cc2)C(=O)O)cc1` (stereo not given), for which the AC50 result is “inactive”.
With `O=S(=O)(Nc1ccc(Cc2ccncc2)cc1)c1ccc(Cl)c(Cl)c1`, the AC50 was 126 nM (active).
The same measure, in the same setting: the value for `COc1ccccc1N1CCN(C(=O)/C=C/c2ccc3c(c2)OCO3)CC1` was 25100 nM (active).
With `CCNc1ncc2nc(-c3cccs3)c(=O)n(C[C@H]3CCCO3)c2n1`, the AC50 is 2510 nM (active).
Turning to `CNc1ncncc1-c1ccccc1C(F)(F)F`, the AC50 result is “inactive”.
Take `COC(=O)C(C(=O)OC)C(C[N+](=O)[O-])c1ccc(OC)c(OC)c1` (stereo not given): the AC50 result was “inactive”.
On to `O=C(N/N=C/c1ccc(Cl)cc1)Nc1ccccc1`, for which the AC50 was 10000 nM (active).
`Cc1ccc(NC(=O)NCCCc2ccccc2)cc1`: the AC50 was 3550 nM (active).
Consider `O=C(COC(=O)c1cccc(S(=O)(=O)N2CCN(c3ccccc3)CC2)c1)NCc1ccco1`, for which the AC50 entry was “inactive”.
`Cn1c(=O)c(-c2cccs2)nc2cncnc21`: the AC50 was 1260 nM (active).
